The values that follow come from PubChem BioAssay (NCATS).

Results filed as inconclusive are left out. Entries that show only a call come without a potency. Unmarked numbers belong to inactive results. Calls of active or inactive are those of the source. Calls follow the shape of the dose curve; as a rule, active = well fitted activation curve with a large enough effect; inconclusive = small, poorly fitted or top-dose-only effect; inactive = flat fitted curve, though single readings scatter.
Potency is read from the fitted curve at half-maximal effect.

Nuclear receptor subfamily 1 group I member 2 (Homo sapiens), sequence (O75469 whole entry, looked up): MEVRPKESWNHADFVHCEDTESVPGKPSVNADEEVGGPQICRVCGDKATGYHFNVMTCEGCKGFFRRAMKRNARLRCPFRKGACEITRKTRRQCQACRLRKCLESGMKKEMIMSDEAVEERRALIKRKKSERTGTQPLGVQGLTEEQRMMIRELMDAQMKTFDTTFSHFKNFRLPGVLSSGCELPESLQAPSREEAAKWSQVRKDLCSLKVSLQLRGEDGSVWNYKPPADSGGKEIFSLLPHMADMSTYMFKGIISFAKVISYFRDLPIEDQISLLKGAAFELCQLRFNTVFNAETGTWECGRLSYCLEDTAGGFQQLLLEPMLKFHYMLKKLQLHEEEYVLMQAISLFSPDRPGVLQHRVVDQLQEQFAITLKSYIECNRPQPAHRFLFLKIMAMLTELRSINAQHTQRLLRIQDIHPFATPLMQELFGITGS

The target of the test is Nuclear receptor subfamily 1 group I member 2 (Homo sapiens) (UniProt O75469). The experiment in a line: Dual reporter qHTS for agonist of Pregnane X Receptor (hPXR) against the NCATS DSHEA and TCM libraries: Luminescence readout (AID 1920059). The conditions noted are these: hPXR dual reporter cells, luciferase luminescence agonist; series mostly up to 40 µM. The text has this:
Assay Development and Screening Technology Laboratory (ADST)
National Center for Advancing Translational Sciences (NCATS), Rockville, MD
National Institute of Health (NIH), Bethesda, Maryland
Dietary Supplements and Natural Products have minor oversight of their safety and efficacy. We assembled a collection of Dietary Supplements and Natural Products (DSNP) as well as Traditional Chinese Medicinal (TCM) Plant extracts, which were screened against an in vitro panel of assays, including a liver cytochrome p450 enzyme panel, CAR/PXR signaling pathways, and P-gp transporter assays, to assess their activity. This pipeline facilitated the interrogation of Natural Product-Drug Interaction (NaPDI) through prominent metabolizing pathways. In addition, we compared the activity profiles of the DSNP/TCM substances with those of an approved drug collection. Many of the approved drugs have well-annotated mechanisms of action (MOA) while the MOAs for most of the DSNP and TCM samples remain unknown. Based on the premise that compounds with similar activity profiles tend to share similar targets or MOA, we clustered the library activity profiles to identify overlap with the NCATS Pharmaceutical Collection to predict the MOAs of the DSNP/TCM substances. Overall, we highlight four significant bioactivity profiles (measured by p-values) as examples of this prediction. To assess broad cytotoxicity, we employed screening against a HepG2 cell line. In addition, transporter-mediated drug interactions are utilized in the characterization of DDIs using a P-glycoprotein (P-gp) assays. To profile potential P-gp activity, a differential cell viability was measured against two cell lines: a parental KB-3-1 human cervical adenocarcinoma cell line and the drug-resistant subline KB-8-5-11 that overexpresses P-gp.
To this end, we profiled both collections for potential CAR and/or PXR activity, employing a previously published 1536-well qHTS assay.
[1] Lee TD, et al. A High-Throughput Screen of a Library of Therapeutics Identifies Cytotoxic Substrates of P-glycoprotein. Mol Pharmacol. Nov 2019;96(5):629-640. doi:10.1124/mol.119.115964
For PXR luciferase reporter gene assays, we used hPXR-LucHepG2cells provided by Dr. Taosheng Chen (Department of Chemical Biology and Therapeutics, St. Jude Children's Research Hospital). Cells were cultured in EMEM supplemented with 10% fetal bovine serum, 100U/mL penicillin and 100ug/mL streptomycin, and 500ug/mL of geneticin.
PROTOCOL TABLE (as described by Inglese J, Shamu CE and Guy RK. 2007)
SEQUENCE No. (e.g., 1, 2, 3, etc.); […] (e.g., Cells, Incubation, Reagent, etc.); VALUE; DESCRIPTION.
1; Cells; 5 uL; hPXR-LucHepG2; white solid-bottom Greiner plate.
2; Incubation; 5h; 37C, 95% humidity, 5% CO2
3; Compounds and control; 23 nL; Kalypsis pintool (Wako USA).
4; Reagent; 1uL; rifampicin (RIF) in the antagonist mode.
6; Reagent; 1 uL; CellTiter-Fluor detection reagent.
7; Incubation; 1 hr; 37C, 5% CO2.
8; Read; Fluorescence; ViewLux plate reader.
9; Reagent; 4 uL; ONE-Glo Luciferase detection reagent.
10; Incubation; 30 min; room temperature.
11; Read; Luminescence; ViewLux plate reader.
NOTES (numbers refer to Sequence numbers above)
1. Briefly, 5uL of hPXR-LucHepG2 cells in phenol red-free DMEM containing 5% charcoal-stripped FBS, 1 mM sodium pyruvate (Invitrogen), 2 mM L-glutamine (Invitrogen), and 100 U/mL penicillin and 100ug/mL streptomycin were dispensed using a BioRAPTR FRD at 4 x 10^5cells/mL (2000cells/well) in tissue culture-treated 1536-well white assay plates (GreinerBio-One).
2. Plates were incubated for 5h at 37C, 95% humidity, and 5% CO2 to allow for cell attachment.
3. Compounds (final concentration for most substances ranged from 15.6 nM to 45.9uM), positive control rifampicin (RIF; final concentration range of 2.8 nM to 92uM for the agonist mode), and cytotoxicity control tetraoctyl ammonium bromide (final concentration of 92uM) were transferred (23 nL) via pintool (Wako Automation).
4-5. […]
With `CC/C=C\C/C=C\C/C=C\C/C=C\C/C=C\C/C=C\CCC(=O)O`, the Potency entry was “inactive”.

In the case of `C=C1CC[C@H](O)C/C1=C\C=C1/CCC[C@]2(C)[C@@H]([C@H](C)CCCC(C)C)CC[C@@H]12`, the Potency was 31.6 µM (active).

In the case of `CC1=CCC2CC1C2(C)C` (centres undefined), the Potency result was “inactive”.

With `Oc1ccc(/C=C/c2cc(O)cc(O)c2)cc1`, the Potency was 31.6 µM (active).

On to `CC(C)=CCC/C(C)=C/C=C/C(C)=C/C=C/C(C)=C/C=C/C=C(C)/C=C/C=C(C)/C=C/C=C(\C)CCC=C(C)C`, for which the Potency entry is “inactive”.

Regarding `CCCCC/C=C\C/C=C\C/C=C\CCCCC(=O)O`, the activation was -11.8% [at 5 µM].

As to `CC/C=C\C/C=C\C/C=C\CCCCCCCC(=O)O`, the Potency entry is “inactive”.

As to `CC/C=C\C/C=C\C/C=C\C/C=C\C/C=C\CCCC(=O)O`, the Potency entry was “inactive”.

As for `CC[C@H](CC[C@@H](C)[C@H]1CC[C@H]2[C@@H]3CC=C4C[C@@H](O)CC[C@]4(C)[C@H]3CC[C@]12C)C(C)C`, the Potency entry is “inactive”.

Take `CCCCCCCCCCCC(=O)OCC(O)CO` (centres undefined): the Potency result was “inactive”.

Regarding `O=C(O)/C=C/c1ccccc1`, the Potency entry was “inactive”.

For the compound `Cc1ncc(C[n+]2csc(CCO)c2C)c(N)n1`, the Potency entry is “inactive”.

Regarding `Oc1cccc(O)c1O`, the Potency entry is “inactive”.

On to `COC1=C(OC)C(=O)C(C/C=C(\C)CC/C=C(\C)CC/C=C(\C)CC/C=C(\C)CC/C=C(\C)CC/C=C(\C)CC/C=C(\C)CC/C=C(\C)CC/C=C(\C)CCC=C(C)C)=C(C)C1=O`, for which the Potency result is “inactive”.
